# Results taken from paper PMC4336329 (PLoS ONE, 2015).
# Among all 310,000 compounds or so, about 14,000 (4.5%) showed an effect of 50% or more. Effects have a minus sign here. The entries come from a sample that favours strong results as a whole.
# Target: human ether-à-go-go-related gene (hERG) potassium channel (human, UniProt Q12809)
# Experiment: primary screen, population patch clamp on CHO cells stably expressing hERG; higher = less effect of the substance
# Procedure: Briefly, Chinese hamster ovary (CHO) cells stably expressing the hERG channel were dislodged from tissue culture flasks and dispensed into PPC plates. […] During the recording, background leak currents were estimated by a 100 ms step to -80 mV from an initial holding potential of -70 mV and subtracted from the subsequent current measurement. The campaign was conducted in two phases using slight differences in recording protocol. In the first phase, the initial voltage pulse used a 100 ms step to -30 mV from a holding potential of -70 mV, a 2 s conditioning step to +25 mV, and a 2 s test step to -30 mV. During the second phase of the screen, the potential during the conditioning step was raised to +45 mV. In both phases of the campaign, a secondary voltage pulse was applied using the same parameters as the second phase initial pulse. The initial and secondary pulses were applied in the absence of compound, and upon application of 1 μM and 10 μM test concentrations. […]
# 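Further: peak tail current of the secondary pulse compared with the same well before compound.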
# human ether-à-go-go-related gene (hERG) potassium channel, sequence (Q12809 whole entry, looked up): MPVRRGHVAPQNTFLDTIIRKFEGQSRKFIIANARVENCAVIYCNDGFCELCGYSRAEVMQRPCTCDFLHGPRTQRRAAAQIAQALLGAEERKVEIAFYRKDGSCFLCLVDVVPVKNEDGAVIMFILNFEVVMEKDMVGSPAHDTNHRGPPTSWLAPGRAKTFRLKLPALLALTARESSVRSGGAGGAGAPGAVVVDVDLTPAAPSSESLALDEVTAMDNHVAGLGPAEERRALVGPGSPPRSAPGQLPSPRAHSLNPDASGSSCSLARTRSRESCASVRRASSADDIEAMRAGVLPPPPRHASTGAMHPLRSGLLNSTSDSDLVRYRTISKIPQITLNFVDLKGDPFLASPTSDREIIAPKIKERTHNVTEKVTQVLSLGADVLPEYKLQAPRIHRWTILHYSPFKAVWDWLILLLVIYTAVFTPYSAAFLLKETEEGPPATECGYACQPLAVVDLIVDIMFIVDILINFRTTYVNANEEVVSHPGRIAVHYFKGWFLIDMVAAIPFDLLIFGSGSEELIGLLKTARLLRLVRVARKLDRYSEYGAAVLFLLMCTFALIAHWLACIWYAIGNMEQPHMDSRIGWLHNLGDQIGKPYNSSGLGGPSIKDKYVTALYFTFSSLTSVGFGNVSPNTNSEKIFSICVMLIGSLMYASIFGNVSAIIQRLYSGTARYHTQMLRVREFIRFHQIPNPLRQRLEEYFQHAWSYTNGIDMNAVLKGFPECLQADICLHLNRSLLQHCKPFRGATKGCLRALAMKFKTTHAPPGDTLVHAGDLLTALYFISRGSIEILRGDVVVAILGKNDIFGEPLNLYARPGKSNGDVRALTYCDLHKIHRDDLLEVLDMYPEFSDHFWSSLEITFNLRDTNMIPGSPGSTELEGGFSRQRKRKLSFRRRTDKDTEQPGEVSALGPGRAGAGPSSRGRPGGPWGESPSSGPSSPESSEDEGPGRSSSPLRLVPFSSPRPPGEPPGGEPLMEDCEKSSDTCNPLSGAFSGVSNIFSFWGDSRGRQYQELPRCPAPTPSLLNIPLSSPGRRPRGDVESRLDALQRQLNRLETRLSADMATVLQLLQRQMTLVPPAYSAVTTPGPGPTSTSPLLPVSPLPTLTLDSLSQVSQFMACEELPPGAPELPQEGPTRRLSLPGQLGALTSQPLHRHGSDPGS
row,SMILES,"hERG current change (%, negative = inhibition) at 10uM [%]"
1,COc1ccc(NC(=O)c2ccc(NCCCN3CCOCC3)c([N+](=O)[O-])c2)cc1,-3.71
2,Cc1nn(Cc2ccccc2)c(C)c1C(=O)OCC(=O)c1cc(C)n(C2CC2)c1C,-10.2
3,Nc1cc(C(=O)Nc2ccc(Cl)cc2)ccc1N1CC2CC(C1)c1cccc(=O)n1C2 (centres unmarked),-62.1
4,Nc1nonc1OCCN1CCN(c2ccc([N+](=O)[O-])c3cccnc23)CC1,-71.7
5,CC(=O)OCc1c(C(F)(F)F)nn(C)c1Oc1cccc(C(F)(F)F)c1,2.3
6,COc1ccc(C(=O)c2cnc3ccccc3c2-c2ccccc2)cc1,-9.47
7,COc1ccc(-c2cc(C(=O)NCc3ccco3)c3ccccc3n2)cc1,-5.84
8,COc1ccc(CN2CCC(=O)N([C@H](CO)CC(C)C)CC2)cc1,-2.62
9,COc1cccc(C(CC(=O)O)NS(=O)(=O)c2ccc3c(c2)N(C(C)=O)CC(C)O3)c1 (centres unmarked),24.4
10,CN(C)c1nc2n(c(=O)n1)CCO2,20.3
11,COC(=O)c1ccc(CNC(=O)C2CCC(=O)N(Cc3cccc(F)c3)C2)cc1 (centres unmarked),-12.7
12,CCCc1nn(C)c(C(=O)Nc2ccc3ccccc3c2)c1Cl,8.62
13,Nn1c(CSc2nc3ccccc3o2)nnc1CSc1nc2ccccc2o1,-22.8
14,CCCCOc1ccc(C(=O)NCC(=O)N2CC=C(c3ccccc3)CC2)cc1,16.8
15,Clc1ccc(OCCn2c(-c3ccco3)nc3ccccc32)cc1,-26.7
16,COc1cc(-c2csc(N3CCOCC3)n2)cc(OC)c1OC,13.3
17,Cc1cc(C(=O)Nc2cccc(C)c2C)n(-c2ccccc2)n1,-11.7
18,O=C(Nc1ccc(Cl)cc1)N1CCOCC1,13.8
19,NC(=O)Cc1ccc(C(=O)c2ccccc2)s1,7.3
20,COc1ccc(NC(=O)CS(=O)(=O)c2cn(CC(=O)N(C(C)C)C(C)C)c3ccccc23)c(OC)c1,-19.3

row,SMILES,"hERG current change (%, negative = inhibition) at 10uM [%]"
1,CCc1nn(CC(=O)NCCCN2CCN(C)CC2)c(=O)c2cc3sccc3n12,7.04
2,CC(C)c1ccc(NC(=O)CSc2nc(=O)n(CCCN3CCOCC3)c3c2CCCC3)cc1,-39.7
3,CC1CCCCN1C(=O)COC(=O)c1cccc(NS(=O)(=O)c2ccccc2)c1 (centres unmarked),0.629
4,COc1cccc(CN(C)CC(=O)Nc2sc3c(c2C#N)CCC3)c1OC,10.3
5,COc1ccc(C2CC(c3cccs3)=NN2C(=O)CN2CCCCC2)cc1 (centres unmarked),-71.9
6,COCCN1CCN(Cc2cn[nH]c2-c2cc3ccccc3o2)CC1,-6.62
7,[O-]/C(=C(\C(=S)Nc1ccc(SC(F)F)cc1)[n+]1ccccc1)c1cc(Cl)ccc1Cl,1.83
8,CCN(Cc1ccccc1)CC(O)COc1ccccc1.Cl (centres unmarked),-25.7
9,COc1ccc(C)cc1Nc1n[n+](-c2ccccc2)c(-c2ccc(SC)cc2)s1.[Cl-],-1.4
10,O=c1[nH]c(CN2CCN(C/C=C/c3ccccc3)CC2)nc2cc(Cl)ccc12,-106
11,COc1ccc(CNC(=O)C(C)n2ccc3cc(S(=O)(=O)N4CCCCCC4)ccc32)cc1 (centres unmarked),1.82
12,O=C(COc1ccccc1Cl)Nc1ccc(S(=O)(=O)N2CCOCC2)cc1,15.4
13,OCC1(CCOc2ccccc2)CCN(CC2=Cc3cc(Cl)ccc3OC2)CC1,-21.9
14,CCCCN(C(=O)Nc1ccc(Cl)cc1)C1CCN(C(C)=O)CC1,-46
15,Cc1cccc(C)c1NC(=O)COC(=O)c1ccccc1O,1.57
16,CC1=C(C(=O)Nc2ccc(F)cc2)C(c2ccc(C)o2)C2=C(CC(C)(C)CC2=O)N1 (centres unmarked),-7.85
17,O=C(CN1CCN(c2ccc(F)cc2)CC1)Nc1ccccc1Br,12.5
18,O=C(c1ccccc1F)N1CCC(N2CCCCCC2)CC1,-10.3
19,CCOC(=O)c1ccc(-n2ccnc2)c(NC(=O)c2ccc(Cl)cc2)c1,-66.2
20,COc1ccc(Cl)cc1NC(=O)CCN1C(=O)C2C3C=CC(C4CC34)C2C1=O (centres unmarked),-24.4

row,SMILES,"hERG current change (%, negative = inhibition) at 10uM [%]"
1,CC1(C(=O)N2CCC(CC3CC(c4ccc(Cl)cc4)=NO3)(C(=O)NCC3CCCCC3)CC2)CC1 (centres unmarked),-40.8
2,O=C1NC2(CCc3ccccc3C2)C(=O)N1CCOc1cccc(Cl)c1 (centres unmarked),-51.1
3,COc1ccc(CCNC(=O)c2cc3ccccn3n2)c(OC)c1OC,-3.41
4,Cc1ccccc1C(=O)NC(NC(=S)Nc1ccc(S(N)(=O)=O)cc1)C(Cl)(Cl)Cl (centres unmarked),19.3
5,CN(CC(=O)Nc1ccc(N2CCOCC2)cc1)CC(=O)Nc1ccc(N2CCOCC2)cc1,6.39
6,O=C1CCc2cc(S(=O)(=O)NC3CCCCC3)cc3c2N1CC3,1.44
7,CN(CCCS(=O)(=O)[O-])c1ccc(/C=C/c2ccc3ccccc3[n+]2C)cc1,19.6
8,C/C(=N\NC(=O)c1cccc(Br)c1)c1cccc(NC(=O)c2ccc(C)o2)c1,-6.46
9,CCOC(=O)c1c(NC(=O)CSc2nnc(CNC(=O)c3ccco3)n2C)sc2c1CCC2,-50.1
10,Cn1c(=O)c2c(ncn2C)n(C)c1=O,10.1
11,Cc1ccc(S(=O)(=O)N(CC(=O)Nc2cccnc2)c2cccc(Br)c2)cc1,-11.5
12,CCOC(=O)N1CCN(C(=O)C2CCN(Cc3nc(-c4ccccc4C)oc3C)CC2)CC1,-58.3
13,O=C(Nc1ccc(Cl)cc1)N(CCCN1CCOCC1)Cc1cccs1,-70.7
14,COc1ccc2nc3oc(C(=O)N4CCC5(CC4)OCCO5)cc3cc2c1,-16.5
15,CC(C)C(NC(=O)CCNC(=O)c1ccccc1Cl)c1nc2ccccc2[nH]1 (centres unmarked),-9.36
16,COc1ccc(CC(=O)NNC(=O)CN(C)S(=O)(=O)c2ccc(Cl)cc2)cc1OC,0.252
17,CC(=O)OCCCN1C(=O)c2cccc3cc(Br)cc(c23)C1=O,4.74
18,Cc1ccc(NC(=O)CCNC(=O)c2ccccc2Cl)cc1S(=O)(=O)N1CCOCC1,-8.82
19,COc1ccc(-c2nn(-c3ccccc3C)cc2CNCCc2cnc[nH]2)cc1F,-70.6
